The target of assay [1] is D(1A) dopamine receptor (Homo sapiens) (UniProt P21728). Nature of the assay: HTS Assay for Allosteric Agonists of the Human D1 Dopamine Receptor: Primary Screen for Agonists (AID 488981). Further: 0% is about no effect. Summed up: (§1)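 Calcium flux in an inducible, force-coupled HEK293 Trex D1 line (overnight at 30 C): agonist mode is the 180 s kinetic read after compound; potentiator mode is the following 180 s read after dopamine at EC20.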

Assay [2] shares this target. Description: HTS Assay for Allosteric Agonists of the Human D1 Dopamine Receptor: Primary Screen for Potentiators (AID 488982). Further: potency means the concentration at half of the fitted maximal effect. Summed up:
as §1

Assay [3] shares this target. Description: HTS Assay for Allosteric Agonists of the Human D1 Dopamine Receptor: Primary Screen for Antagonists (AID 488983).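 Further: calcium flux response to an EC80 dopamine challenge measured with no-wash dye; nearly all actives have a fitted effect of over 65% in size.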 Further: potency means the concentration at half of the fitted maximal effect. Summed up:
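In this primary screen, compounds are applied to calcium-dye-loaded HEK293 T-REx cells with force-coupled D1 expression induced overnight at 30 C. An EC80 of dopamine follows the 180 s compound phase, and calcium is monitored for a further 180 s.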

The nature of assay [4]: Validation screen for small molecules that induce genotoxicity in human embryonic kidney (HEK293T) cells expressing luciferase-tagged ELG1 (AID 493106). Further: potency means the concentration at half of the fitted maximal effect. In short, it runs like this:
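In this validation screen, increased ELG1-luciferase signal flags compounds causing genetic stress. HEK293T reporter cells are treated 16 hr (37 °C, 5% CO2), developed with ONE-Glo for 30 min at room temperature, and imaged on a CCD-based reader.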

Assay [5] concerns the target ATPase family AAA domain-containing protein 5 (Homo sapiens) (UniProt Q96QE3). Description: Validation screen for small molecules that inhibit ELG1-dependent DNA repair in human embryonic kidney (HEK293T) cells expressing luciferase-tagged ELG1 (AID 493107). Further: nearly all actives have a fitted effect of over 70% in size. Further: potency means the concentration at half of the fitted maximal effect. Summed up:
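Compounds reducing 5-fluorouridine-driven ELG1-luciferase signal in HEK293T cells were scored; exposure lasted 16 hr at 37 °C with luminescence detected via ONE-Glo.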

Assay [6] is described as follows: qHTS for Inhibitors of Cell Surface uPA Generation: Validation Assay (AID 493164).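 Further: RAW 264.7 macrophage cells exposed to compound for 18 h; 0% is about no effect.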 Summed up: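 Compounds are titrated over seven points (2.45 nM–38.3 uM final) onto pre-plated RAW 264.7 cells and incubated for 18 h. Retained intracellular ATP, measured with ATP-Lite, indicates blocked lethal factor entry.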
For assay [7], the target named is Peptidyl-prolyl cis-trans isomerase NIMA-interacting 1 (Homo sapiens) (UniProt Q13526). Description: qHTS Validation Assay to Find Inhibitors of Pin1 (AID 504536; active means well fitted inhibition curve with a large enough effect in the polarisation, with a control signal flat, not every such curve was filed as active; the % refers to the polarisation;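 further: 0% = full Pin1 enzyme wells and -100% = no-enzyme wells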). Summed up: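 Fluorescence polarization competition: compounds (titration) displace HiFluor-488-labeled Pin1-1b peptide from Pin1 (0.3 uM final) in pH 7.5 HEPES buffer with DTT, 10 min at room temperature; %Activity normalized to no-enzyme wells, curves fitted.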
On the technique in general: qHTS replaces the single test concentration by a dilution series.

Assay [8] has as its target Phosphoglycerate kinase, glycosomal (Trypanosoma brucei brucei) (UniProt P07378). Description: qHTS Validation Assay to Find Inhibitors of Phosphoglycerate Kinase (AID 504547).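 Further: control wells lack PGK and mark full inhibition.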 Summed up:
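Luminescence end-point (Kinase-Glo Plus, 10 min) after a 60 min room-temperature coupled reaction. GAPDH at 100nM final supplies 1,3-BPG to PGK. Buffer: 100mM TEA pH 7.6, 5mM MgCl2, 0.01% Tween-20. Wells lacking PGK served as controls.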

Assay [9] addresses phosphoglycerate mutase (Leishmania major) (UniProt Q4Q090). Nature of the assay: qHTS Validation Assay to Find Inhibitors of Phosphoglycerate Mutase (AID 504548). Further: series mostly up to about 58 µM; on the % scale 0 is the no-effect control and ±100 the full control effect. The note with it: Potency: inhibition qHTS. Summed up: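 Luminescent end-point read-out via Kinase-GloPlus after a 10-minute development. Reaction: 1.25nM Leishmania major PGAM with substrate and compound, 45 minutes at room temperature in TEA buffer (pH 7.6) with MgCl2 and Tween-20.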

Assay [10] concerns the target Ubiquitin carboxyl-terminal hydrolase 1 (Homo sapiens) (UniProt O94782). Description: Inhibitors of USP1/UAF1: Pilot qHTS (AID 504865).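 Further: rhodamine fluorescence freed from ubiquitin-rhodamine substrate followed over time; top concentration of the series differs between compounds; on the % scale 0 is the no-effect control and ±100 the full control effect; nearly all actives have a fitted effect of over 35% in size.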 In short, it runs like this: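 USP1/UAF1 complex (1nM) preincubated with compound 15 min at room temperature, then Ub-Rho substrate (150nM final) added. Fluorescence read kinetically at 480/540 nm, 6 reads every 60 seconds. Buffer: 50mM HEPES pH 7.8, 0.5mM EDTA, 0.1 mg/ml BSA, 1mM TCEP, 0.01% Tween-20.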

Assay [11] is described as follows: qHTS for Inhibitors of ATXN expression: Validation of Cytotoxic Assay (AID 588349). Further: on the % scale 0 is the no-effect control and ±100 the full control effect. Summed up:
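Toxicity of test compounds toward HEK293 cells is scored from cellular ATP content measured by CellTiter Glo. Cells receive titrated doses and incubate 72 hr at 37 degrees C beforehand.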

A short description of assay [12]: qHTS for Inhibitors of ATXN expression: Validation (AID 588378). Further: series mostly up to about 57 µM; on the % scale 0 is the no-effect control and ±100 the full control effect; nearly all actives have a fitted effect of over 75% in size. Summed up:
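Luminescence from an ATXN2-FFLuc reporter in HEK293 cells served as read-out after 24 h compound treatment at 37 degrees C; CellTiter-Fluor fluorescence was recorded first to assess viability.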

A short description of assay [13]: Nrf2 qHTS screen for inhibitors: Validation (AID 493153; active means well fitted inhibition curve with a large enough effect in the main read-out, with a control signal flat, not every such curve was filed as active). The note with it: Potency: luciferase luminescence; viability change: measured here: cytotoxicity max response. In short, it runs like this: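 In this counterscreened reporter format, each well gives two signals: CellTiter-Fluor fluorescence for cytotoxicity and ARE-luciferase luminescence for Nrf2 function. A549 ARE_Fluc cells in 5% FBS OPTI-MEM were exposed to compound titrations for 18-24 h.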

Inconclusive results are not listed. Active and inactive are the calls of the source. Unless noted, the call rests on the fitted dose curve; in most records, active means well fitted curve in the direction sought with a large enough effect; inconclusive means small, poorly fitted or top-dose-only effect, or another doubt; inactive means no such curve, though single readings can be large; an effect the other way counts as inactive or inconclusive.

Sequence of ATPase family AAA domain-containing protein 5 (Homo sapiens) (Q96QE3 whole entry, looked up, the tested form may be a part): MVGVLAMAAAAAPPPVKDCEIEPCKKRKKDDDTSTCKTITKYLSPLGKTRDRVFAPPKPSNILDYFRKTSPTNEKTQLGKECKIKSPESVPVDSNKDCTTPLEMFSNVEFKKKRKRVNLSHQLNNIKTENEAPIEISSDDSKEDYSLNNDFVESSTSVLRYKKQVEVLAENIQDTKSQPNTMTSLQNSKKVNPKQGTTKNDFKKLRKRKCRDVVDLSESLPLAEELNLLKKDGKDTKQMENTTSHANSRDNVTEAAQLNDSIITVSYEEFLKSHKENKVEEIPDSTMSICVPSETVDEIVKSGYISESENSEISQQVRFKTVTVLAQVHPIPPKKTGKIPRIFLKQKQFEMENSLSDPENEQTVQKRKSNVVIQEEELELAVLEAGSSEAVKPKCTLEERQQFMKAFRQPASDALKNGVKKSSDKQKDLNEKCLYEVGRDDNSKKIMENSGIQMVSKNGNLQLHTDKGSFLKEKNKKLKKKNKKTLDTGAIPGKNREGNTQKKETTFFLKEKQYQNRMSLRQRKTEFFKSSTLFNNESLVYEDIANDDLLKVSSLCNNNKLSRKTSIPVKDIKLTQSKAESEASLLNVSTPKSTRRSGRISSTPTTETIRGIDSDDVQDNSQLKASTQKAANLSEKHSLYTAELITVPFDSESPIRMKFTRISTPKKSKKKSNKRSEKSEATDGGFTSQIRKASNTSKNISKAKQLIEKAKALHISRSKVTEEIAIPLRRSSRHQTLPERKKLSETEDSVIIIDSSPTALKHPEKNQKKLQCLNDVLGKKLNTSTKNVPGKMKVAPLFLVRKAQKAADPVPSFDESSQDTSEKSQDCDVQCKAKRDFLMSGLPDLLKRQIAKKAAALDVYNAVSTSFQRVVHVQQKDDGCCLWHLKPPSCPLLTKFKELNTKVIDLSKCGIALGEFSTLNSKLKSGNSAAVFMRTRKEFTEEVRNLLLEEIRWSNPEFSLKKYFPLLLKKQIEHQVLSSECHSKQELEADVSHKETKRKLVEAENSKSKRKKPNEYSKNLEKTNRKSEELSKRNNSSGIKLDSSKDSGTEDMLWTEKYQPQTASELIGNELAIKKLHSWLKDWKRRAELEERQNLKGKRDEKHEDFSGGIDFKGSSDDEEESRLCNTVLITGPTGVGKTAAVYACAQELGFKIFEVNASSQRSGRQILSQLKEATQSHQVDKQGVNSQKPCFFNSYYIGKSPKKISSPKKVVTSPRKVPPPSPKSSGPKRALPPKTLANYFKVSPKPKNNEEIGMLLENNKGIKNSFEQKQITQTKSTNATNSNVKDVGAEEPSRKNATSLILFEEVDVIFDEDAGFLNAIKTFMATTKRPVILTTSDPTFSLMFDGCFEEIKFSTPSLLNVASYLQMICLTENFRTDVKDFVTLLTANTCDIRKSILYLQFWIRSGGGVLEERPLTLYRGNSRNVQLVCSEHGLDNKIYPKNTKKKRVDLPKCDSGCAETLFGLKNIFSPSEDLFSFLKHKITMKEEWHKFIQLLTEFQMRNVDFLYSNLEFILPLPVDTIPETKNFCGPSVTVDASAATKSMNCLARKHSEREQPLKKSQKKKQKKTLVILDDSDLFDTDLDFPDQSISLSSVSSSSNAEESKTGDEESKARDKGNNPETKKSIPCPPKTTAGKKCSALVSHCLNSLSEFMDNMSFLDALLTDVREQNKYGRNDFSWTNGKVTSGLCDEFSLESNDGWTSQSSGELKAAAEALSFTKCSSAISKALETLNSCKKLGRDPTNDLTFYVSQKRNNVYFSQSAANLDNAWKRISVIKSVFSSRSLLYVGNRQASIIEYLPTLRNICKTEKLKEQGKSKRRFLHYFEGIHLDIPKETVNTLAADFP
Sequence of D(1A) dopamine receptor (Homo sapiens) (P21728 whole entry, looked up): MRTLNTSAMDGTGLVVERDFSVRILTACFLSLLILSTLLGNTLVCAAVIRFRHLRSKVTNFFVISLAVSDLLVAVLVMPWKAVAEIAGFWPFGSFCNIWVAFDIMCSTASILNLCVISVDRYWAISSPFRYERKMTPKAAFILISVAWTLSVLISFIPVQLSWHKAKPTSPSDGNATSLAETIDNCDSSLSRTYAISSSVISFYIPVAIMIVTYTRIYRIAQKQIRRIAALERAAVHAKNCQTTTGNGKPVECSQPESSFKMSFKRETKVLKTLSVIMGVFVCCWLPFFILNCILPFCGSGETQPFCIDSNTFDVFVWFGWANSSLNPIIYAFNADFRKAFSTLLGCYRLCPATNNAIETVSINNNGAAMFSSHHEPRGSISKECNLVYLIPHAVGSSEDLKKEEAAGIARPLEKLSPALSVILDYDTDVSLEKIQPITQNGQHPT
Sequence of Peptidyl-prolyl cis-trans isomerase NIMA-interacting 1 (Homo sapiens) (Q13526 whole entry, looked up): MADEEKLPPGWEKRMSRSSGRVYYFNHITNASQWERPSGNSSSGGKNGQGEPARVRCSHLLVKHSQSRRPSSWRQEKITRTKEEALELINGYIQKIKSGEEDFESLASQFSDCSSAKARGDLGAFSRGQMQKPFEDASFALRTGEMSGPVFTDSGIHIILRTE
Sequence of Phosphoglycerate kinase, glycosomal (Trypanosoma brucei brucei) (P07378 whole entry, looked up): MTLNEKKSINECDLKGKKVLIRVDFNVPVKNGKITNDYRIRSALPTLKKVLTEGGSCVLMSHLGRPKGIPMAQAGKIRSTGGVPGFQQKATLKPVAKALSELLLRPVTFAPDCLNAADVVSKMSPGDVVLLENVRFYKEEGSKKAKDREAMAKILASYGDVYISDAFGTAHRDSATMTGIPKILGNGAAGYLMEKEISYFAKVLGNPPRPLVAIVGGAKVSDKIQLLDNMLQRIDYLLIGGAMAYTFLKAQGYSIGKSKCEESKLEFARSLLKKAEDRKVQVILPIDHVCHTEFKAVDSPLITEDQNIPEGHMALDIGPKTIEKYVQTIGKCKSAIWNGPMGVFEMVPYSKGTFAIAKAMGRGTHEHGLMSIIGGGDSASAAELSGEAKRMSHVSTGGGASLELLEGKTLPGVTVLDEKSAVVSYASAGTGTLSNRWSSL
Sequence of Ubiquitin carboxyl-terminal hydrolase 1 (Homo sapiens) (O94782 whole entry, looked up): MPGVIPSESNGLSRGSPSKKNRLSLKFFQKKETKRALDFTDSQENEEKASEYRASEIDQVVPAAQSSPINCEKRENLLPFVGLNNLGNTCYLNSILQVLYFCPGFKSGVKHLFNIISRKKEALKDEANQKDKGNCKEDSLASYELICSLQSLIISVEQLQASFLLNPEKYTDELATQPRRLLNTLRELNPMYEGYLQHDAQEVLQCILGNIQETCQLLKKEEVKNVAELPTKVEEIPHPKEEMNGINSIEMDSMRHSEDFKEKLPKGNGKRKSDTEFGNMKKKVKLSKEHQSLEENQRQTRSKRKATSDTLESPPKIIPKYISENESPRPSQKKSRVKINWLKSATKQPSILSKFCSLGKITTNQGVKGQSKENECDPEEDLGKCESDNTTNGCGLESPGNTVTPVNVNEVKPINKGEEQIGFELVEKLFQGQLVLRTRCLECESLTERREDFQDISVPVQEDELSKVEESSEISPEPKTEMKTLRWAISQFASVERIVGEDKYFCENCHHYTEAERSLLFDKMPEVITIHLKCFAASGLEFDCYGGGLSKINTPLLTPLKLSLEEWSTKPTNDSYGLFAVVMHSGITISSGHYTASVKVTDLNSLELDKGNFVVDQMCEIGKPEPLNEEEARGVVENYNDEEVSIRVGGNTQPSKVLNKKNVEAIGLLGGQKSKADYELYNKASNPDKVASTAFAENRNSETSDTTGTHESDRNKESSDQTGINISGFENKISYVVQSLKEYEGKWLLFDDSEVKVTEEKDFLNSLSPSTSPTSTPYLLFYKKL
Sequence of phosphoglycerate mutase (Leishmania major) (Q4Q090 1-553): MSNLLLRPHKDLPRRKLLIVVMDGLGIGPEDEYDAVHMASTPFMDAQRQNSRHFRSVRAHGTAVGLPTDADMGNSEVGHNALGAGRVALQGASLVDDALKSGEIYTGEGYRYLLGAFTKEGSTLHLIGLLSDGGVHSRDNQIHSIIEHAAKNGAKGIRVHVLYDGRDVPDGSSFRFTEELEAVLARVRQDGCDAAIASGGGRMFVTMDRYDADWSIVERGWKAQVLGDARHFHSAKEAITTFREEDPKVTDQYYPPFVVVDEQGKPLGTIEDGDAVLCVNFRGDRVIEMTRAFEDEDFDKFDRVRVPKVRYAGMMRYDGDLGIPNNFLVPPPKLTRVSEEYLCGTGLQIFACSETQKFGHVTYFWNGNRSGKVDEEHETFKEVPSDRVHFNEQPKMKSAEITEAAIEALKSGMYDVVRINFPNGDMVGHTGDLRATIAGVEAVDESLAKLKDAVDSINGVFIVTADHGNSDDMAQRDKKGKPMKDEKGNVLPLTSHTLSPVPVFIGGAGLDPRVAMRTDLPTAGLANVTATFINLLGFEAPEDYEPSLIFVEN

In the case of `C=CCNc1ncnc2ccc(Br)cc12`, the Potency entry in assay [1], in assay [2], in assay [3], in [4], in [7] and in assay [8] was “inactive” each time. Also, the Potency entry in [9], in assay [10], in assay [11] and in assay [12] was “inactive” throughout. In addition, the Potency in assay [5] is 7.3 µM (active). Moreover, in assay [6], the compound was called inactive.
For the compound `CCc1ccc2c(-c3cccc(Cl)c3)nc(=O)n(CC)c2n1`, the Potency result in [1], in assay [2], in [3], in [4], in assay [5] and in assay [13] was “inactive” each time. Also, the Potency result in [7], in [8], in [9], in assay [10], in assay [11] and in [12] was “inactive” throughout. For the same compound, the viability change in assay [13] was found to be 1.57%.
For the compound `c1ccc(C(NCc2cccnc2)(c2ccccc2)c2ccccc2)cc1`, the Potency result in [1], in assay [4], in assay [13], in assay [7], in assay [8] and in assay [9] was “inactive” each time. Further, the Potency in assay [2] is 4.11 µM (active). In addition, in [13], the viability change worked out at 7.92%. In addition, the call in assay [6] was inactive.
Take `CN(C)CCCc1cc(C(=O)Nc2ccc(-c3ccncc3)cc2)ccc1O`: the Potency result in [1], in assay [2], in [3], in assay [4], in assay [5] and in assay [7] was “inactive” in each case. Also, the Potency entry in assay [8], in [9], in [10], in [11] and in assay [12] was “inactive” in each case. In assay [6], the call was inactive.
Consider `O=C(O)CCC/C=C\C[C@@H]1[C@@H](/C=C/[C@H](O)C2Cc3ccccc3C2)[C@@H](F)C[C@@H]1O`, for which the Potency result in [1], in assay [2], in [3], in [5], in assay [7] and in [8] was “inactive” throughout. Further, the Potency entry in [9], in assay [10], in assay [11] and in assay [12] was “inactive” each time. Further, in [6], the outcome was inactive.
For the compound `CN1Cc2sccc2C(c2ccc(O)c(O)c2)C1` (stereo not given), the Potency result in assay [2], in assay [4], in assay [5], in assay [13], in assay [7] and in [8] was “inactive” in each case. In addition, the Potency result in assay [9], in assay [10] and in assay [12] was “inactive” in each case. Further, in assay [3], the Potency was 0.355 µM (active). Moreover, the viability change in assay [13] was found to be 12.4%.
Turning to `Brc1c(Br)c(Br)c2[nH]cnc2c1Br`, the Potency entry in [1], in [3], in assay [4], in [7], in assay [8] and in [10] was “inactive” in each case. The Potency result in assay [11] was “inactive”. For the same compound, the Potency in [5] is 4.61 µM (active). Moreover, the compound was classed as inactive in [6].
With `CN(CC[C@@H](Oc1ccc(C(F)(F)F)cc1)c1ccccc1)CC(=O)O`, the Potency result in assay [1], in [2], in assay [3], in assay [4], in assay [7] and in assay [8] was “inactive” each time. Besides, the Potency result in [9], in assay [10] and in [11] was “inactive” each time. In assay [6], the compound was classed as inactive.
As for `COc1ccc(-c2cc3ncc(C)n3c(Nc3ncccc3C(N)=O)n2)cc1OC`, the Potency entry in assay [1], in [2], in [3], in [4], in [7] and in assay [8] was “inactive” in each case. For the same compound, the Potency result in assay [9] and in assay [10] was “inactive” throughout. Also, the Potency in [5] was 1.03 µM (active). Also, the outcome in assay [6] was inactive.
As to `CCCCCCC(=O)OC1CC(C)(C)NC(C)(C)C1`, the Potency result in assay [1], in [2], in assay [3], in assay [4], in [7] and in assay [8] was “inactive” in each case. Moreover, the Potency result in [9], in [10], in assay [11] and in assay [12] was “inactive” each time. Besides, the outcome in [6] was inactive.
As to `CNCCc1cnc(CCC(c2ccccc2)c2ccccc2)[nH]1`, the Potency entry in assay [2], in assay [3], in assay [4], in assay [7], in assay [8] and in assay [9] was “inactive” in each case. In assay [10], the Potency result is “inactive”. In addition, the outcome in assay [6] was inactive.
Regarding `c1ccc(C(NCCNC(c2ccccc2)c2ccccc2)c2ccccc2)cc1`, the Potency entry in assay [1], in assay [2], in assay [4], in [5], in assay [7] and in assay [8] was “inactive” each time. In addition, the Potency entry in assay [9] is “inactive”. In addition, the call in [6] was inactive.
Take `C[C@](Cc1ccc(O)c(O)c1)(NN)C(=O)O`: the Potency result in assay [1], in assay [3], in assay [5], in [13], in assay [7] and in [8] was “inactive” in each case. The Potency result in [9], in assay [10], in [11] and in assay [12] was “inactive” throughout. In assay [13], the viability change was -1.27%. In [6], the compound was called inactive.
As for `CSc1nc(N)c2ncn([C@@H]3O[C@H](COP(=O)(O)OP(=O)(O)O)C(O)[C@H]3O)c2n1` (stereo not given in full), in [2], the Potency was 0.0517 µM (active). Besides, the Potency entry in assay [5], in assay [13], in assay [9], in assay [10], in assay [11] and in assay [12] was “inactive” throughout. Further, in [13], the viability change is 0.858%. In addition, the outcome in assay [6] was inactive.
Turning to `O=c1cc(-c2ccccc2F)[nH]c2cc3c(cc12)OCO3`, the Potency entry in assay [1], in assay [3], in assay [5], in assay [7], in assay [8] and in assay [9] was “inactive” each time. In addition, the Potency result in [10] and in assay [12] was “inactive” each time. Besides, the Potency in [4] is 5.17 µM (active). In [6], the call was inactive.

For the origin of these results see PubChem BioAssay (NCATS).
